Experiments:
Assay type in all cases: functional
[1] = test system: Plasmodium falciparum; assay: GSK_TCMDC: Inhibition of Plasmodium falciparum 3D7 in whole red blood cells, using parasite LDH activity as an index of growth. Test compounds present at 2uM
[2] = test system: Plasmodium falciparum; assay: GSK_TCMDC: Inhibition of Plasmodium falciparum Dd2 in whole red blood cells, using parasite LDH activity as an index of growth. Test compounds present at 2uM
[3] = test system: HepG2; assay: GSK_TCMDC: Percent inhibition of human HepG2 cell line. Test compounds present at 10uM.

Row | SMILES | Inhibition [1] | Inhibition [2] | Inhibition [3]
1 | O=C(NCCCCN1CCCC2c3cccc(O)c3CCC21)c1ccc(-c2ccccc2)cc1 (centres undefined) | 93% | 4% | 18%
2 | COc1cccc(CN2CCC(C(=O)Nc3ccc(-c4nc5ccccc5[nH]4)cc3)CC2)c1 | 100% | 84% | 9%
3 | COc1cc(C(=O)NC2CC(C)(C)N(C)C(C)(C)C2)ccc1-c1cc2cc(Cl)c(Cl)cc2[nH]1 | 89% | 36% | 65%
4 | Cc1cc(S(=O)(=O)N2CCCCC(c3ccc(C(F)(F)F)cc3)=N2)c(Cl)cc1Cl | 97% | 97% | 17%
5 | CCCCNC(=O)[C@H](CC1CCCCC1)NC(=O)c1ccc(O)c(-c2cccc(C(F)(F)F)c2)c1 | 98% | 86% | 0%
6 | Cl.O=C(Nc1ccc2c(c1)CCN(C1CCC1)CC2)c1ccc(-c2cn3ccccc3n2)cc1 | 100% | 42% | 13%
7 | Fc1ccc2[nH]c(-c3cccc(-c4ccc(CN5CCN(c6ccncc6)CC5)cc4)c3)nc2c1.O=C(O)C(F)(F)F | 100% | 67% | 39%
8 | [O-][s+]1c(Cl)c(-c2ccc(Cl)cc2)c2ccc(Cl)cc21 (centres undefined) | 91% | 99% | 33%
9 | O=C(Nc1ccccc1)c1ccc(-c2cc3ccncc3cc2OC2CCNCC2)s1 | 100% | 8% | 0%
10 | CCNc1cc(C(=O)N[C@@H](Cc2ccccc2)[C@H](O)CNC(CC)c2cccc(Cl)c2)cc(N2CCCCS2(=O)=O)c1.Cl (some centres undefined) | 100% | 98% | 12%
11 | Cc1ccc(CN2CCN(CC(O)COc3ccc4c(c3)CCC4)CC2)cc1 (centres undefined) | 95% | 0% | 0%
12 | CC1(C)N=C(N)N=C(Nc2ccc(Cl)cc2)N1.Cl | 97% | 0% | 8%
13 | N=C(/N=C(/NCCCCCCN/C(=N\C(=N)Nc1ccc(Cl)cc1)N1CCCCC1)N1CCCCC1)Nc1ccc(Cl)cc1 | 100% | 98% | 0%
14 | CN(C)CCOc1ccc(-c2cc(-c3ccc(Cl)c(O)c3)c(-c3ccncc3)o2)cc1.Cl | 100% | 99% | 39%
15 | CC1CCc2sc(-c3nnc(SC(C)C(=O)NC4CC4)o3)cc2C1 (centres undefined) | 83% | 69% | 5%
16 | OCCc1ccc(Nc2nccc(-c3nnc4ccccn34)n2)cc1 | 93% | 46% | 63%
17 | O=C(O)C(F)(F)F.c1ccc(CNCCn2c(-c3ccc4c(c3)CCO4)nc3c(N4CCCC4)cccc32)cc1 | 82% | 85% | 9%
18 | Cn1cnc(CCNC(=O)c2cccc(-c3csc(-c4nc5ccccc5[nH]4)c3)c2)c1 | 100% | 26% | 33%
19 | COc1ccc2nccc([C@@H](O)CN3CCC(NCCOc4ccc(F)cc4[N+](=O)[O-])CC3)c2c1.O=C(O)C(=O)O | 99% | 92% | 8%
20 | CS(=O)(=O)O.Nc1nc(NCC2CCC(CNS(=O)(=O)c3cccc4ccccc34)CC2)nc2ccccc12 (centres undefined) | 97% | 42% | 9%
21 | O=C(CCCCCNC(=O)c1ccc(O)c(-c2ccc(Cl)c(Cl)c2)c1)NCc1cccc(C(F)(F)F)c1 | 92% | 10% | 2%
22 | CC(C)CC(C)NC(=O)C1Cc2c([nH]c3ccc(F)cc23)C2(CCN(Cc3ccccc3)CC2)N1 (centres undefined) | 97% | 49% | 18%
23 | Cc1ncc([N+](=O)[O-])n1CCOC(=O)NC(Nc1ccc(Br)cc1)C(Cl)(Cl)Cl (centres undefined) | 99% | 100% | 0%
24 | Cc1ccc(-c2nc3cc(C(=O)NC4CCN(Cc5ccccc5)CC4)ccc3[nH]2)cc1 | 100% | 53% | 20%
25 | NCc1ccc(-c2ccccc2CNC2CCN(Cc3ccccc3)CC2)cc1.O=C(O)C(F)(F)F | 94% | 3% | 20%
26 | CCCCc1ccc(-c2ccc3[nH]c(C)c(Br)c(=O)c3c2)cc1 | 97% | 97% | 0%
27 | CN(CCCCCNC(=O)/C=C/c1ccc(Cl)c(Cl)c1)CCc1c[nH]c2ccccc12 | 91% | 18% | 40%
28 | CCOC(=O)c1c(C)n(-c2ccccc2)c2ccc(OC(=O)COc3ccc(Cl)cc3Cl)cc12 | 99% | 87% | 11%

Source: ChEMBL document CHEMBL1157539, “Thousands of chemical starting points for antimalarial lead identification” (Nature, 2010)
